# Most compounds without a hit are left out; they make up all but 1.1% or so of the library.
# Ec RNAP inh: E. coli RNAP inhibitors, biochemical | AID 559, 2006 | inhibition, %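 (tested at 10 µM)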 | 62,000 tested, 0.2% active | DNA-directed RNA polymerase subunit beta (Escherichia coli (strain K12)), P0A8V2 | E. coli RNA polymerase, fluorescence transcription assay; in the data active = inhibition above about 20%;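 note: 0% = enzyme without compound and 100% = no enzyme blank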
# Hsp90 block: tumor Hsp90 inhibitors, primary screen, cell lysate, fluorescence polarization, NCI-N417 lysate; Heat shock protein HSP 90-alpha (Homo sapiens), P07900; Cy3B-geldanamycin FP displacement; inhibition, % at 30 µM; 64,000 tested, 0.35% active; AID 429, 2006;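 active = inhibition above 50%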;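 note: 0% = tracer plus lysate wells and 100% = tracer alone without lysate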
# MT1-MMP txn act: MT1-MMP promoter reporter activation – cell-based, luciferase luminescence, primary screen; HT1080 MT1-MMP promoter luciferase reporter, overnight; stronger effect = higher value; activation factor at 10 µM; 86,000 tested, 0.16% active;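 active = activation factor of at least 2 for MT1-MMP transcription at 10 µM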
# TNAP act DEA: human TNAP enzyme activators, primary screen, biochemical, luminescent, intermediate phosphate acceptor level | Alkaline phosphatase, tissue-nonspecific isozyme (Homo sapiens), P05186 | purified TNAP, CDP-star luminescence, 100 mM DEA, 30 min; stronger effect = higher value; scale: 0 levamisole-inhibited, 1 vehicle-only enzyme | activation factor at 20 µM | 64,000 tested, under 10 active;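 active = activation factor of at least 2 at 20 µM, relative to controls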
# Target sequence (P05186 whole entry, looked up): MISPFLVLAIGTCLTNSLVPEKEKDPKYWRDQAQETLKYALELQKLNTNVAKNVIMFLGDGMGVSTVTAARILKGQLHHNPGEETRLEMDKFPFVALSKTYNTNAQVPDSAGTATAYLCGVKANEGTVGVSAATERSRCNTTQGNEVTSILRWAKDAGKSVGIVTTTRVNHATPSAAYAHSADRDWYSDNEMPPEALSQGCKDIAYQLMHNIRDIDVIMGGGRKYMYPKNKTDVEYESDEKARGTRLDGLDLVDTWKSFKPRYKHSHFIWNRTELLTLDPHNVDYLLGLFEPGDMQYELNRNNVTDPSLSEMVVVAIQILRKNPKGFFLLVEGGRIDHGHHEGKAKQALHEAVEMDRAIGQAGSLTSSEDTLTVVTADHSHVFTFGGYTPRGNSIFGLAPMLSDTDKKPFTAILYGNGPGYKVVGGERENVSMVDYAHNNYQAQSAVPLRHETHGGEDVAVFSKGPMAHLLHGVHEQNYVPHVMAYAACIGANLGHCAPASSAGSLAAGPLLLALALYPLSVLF
# HER2 expr 66K: inhibitors of Her2 protein expression, primary screen, SKBR-3 cells, AlphaScreen, 66K library. Receptor tyrosine-protein kinase erbB-2 (Homo sapiens), P04626. SKBR-3 HER2 protein level, 18-24 h; stronger effect = lower value. HER2 level % of control, % at 10 µM. 65,000 tested, 0.69% active. AID 645, 2007;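 active = HER2 level under 5% of the carrier-only control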;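 note: 100% = DMSO carrier and 0% = 500 nM PU-H71 HSP90 inhibitor; lower value means stronger loss of Her2 protein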
# HePTP inhibitor: inhibitors of human HePTP phosphatase, primary screen, biochemical, absorbance, leukemia target. recombinant HePTP phosphatase activity, OD absorbance. inhibition, % at 20 µM. 110,000 tested, 0.64% active; in the data active = inhibition above about 50%;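 note: plate controls were vehicle for no effect and reference inhibitor for full effect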
# Active calls of the source: *; . = no result given.
SMILES,Ec RNAP inh,Hsp90 block,MT1-MMP txn act,TNAP act DEA,HER2 expr 66K,HePTP inhibitor
Cc1ccccc1N1C(=O)CC(Sc2nnc(-c3ccccc3)o2)C1=O (stereo unspecified),2,25,1.2,0.9,-19*,7
Clc1ccccc1Cn1nnc2c(N3CCCC3)ncnc21,.,0,1.1,1,103,4
COc1ccc(-n2c(=O)c3c4c(sc3n3c(SCc5ccccc5)nnc23)CCC4)cc1,.,.,.,.,.,-8
O=C(NCc1cccs1)C(Cc1ccccc1)n1cccc1 (stereo unspecified),23*,-1,1.1,0.8,88,8
Nc1nc(-c2cccs2)c(NC(=O)c2ccccc2)s1,-1,1,1.1,0.9,-11*,4
O=C(O)C1C2CCC(O2)C1C(=O)NCc1ccc(F)cc1 (stereo unspecified),.,.,.,.,.,103*
Cc1cc(C)cc(NC(=O)Cc2ccc(Br)cc2)c1,.,.,.,.,.,-22
CC(=O)/C(CN1CCCCC1)=N\O,4,-2,1.2,0.9,91,2
Cc1ccccc1C(=O)Nc1sc2c(c1C(=O)Nc1cccc3ccccc13)CCC2,.,.,.,.,.,1
O=C(/C=C/c1ccco1)Nc1ccc(Cl)cc1C(=O)O,.,.,.,.,.,102*
COc1cc2[nH]c(=O)n(CCC(=O)N3CCN(c4cccc(C)c4C)CC3)c(=O)c2cc1OC,3,.,0.9,1,-23*,7
O=C1N=c2ccccc2=C1c1sc(=O)n(-c2cccc(O)c2)c1O,.,.,.,.,.,-18
FC(F)(F)Oc1ccc(Nc2nc3ccccc3o2)cc1,4,-2,2.2*,0.9,75,3
O=C(NC(NC(=S)Nc1ccc(Br)cc1)C(Cl)(Cl)Cl)c1ccccc1F (stereo unspecified),.,.,.,.,.,103*
CCn1c(SCC(=O)C(C)(C)C)nnc1-c1cnccn1,3,-6,1.2,0.9,-19*,-2
CC1CCCN(C(=O)Cn2c(-c3nonc3N)nc3ccccc32)C1 (stereo unspecified),9,-1,1.2,0.9,-24*,11
CC(=O)Nc1c(Br)cc(C23CC4CC(CC(C4)C2)C3)cc1Br,.,.,.,.,.,-14
CCCCn1c(Nc2ccccc2)nc2ccccc21,.,.,1.1,.,.,.
C=CCn1c(SCc2nc3ccccc3c(=O)[nH]2)nnc1-c1cc2cc(Cl)ccc2o1,7,2,1.1,0.9,3.3*,5
C=CCn1c(NC(=O)c2ccccc2Cl)c(C#N)c2nc3ccccc3nc21,-4,61*,1.1,1,33,9
Cc1cc(OCCN2CCOCC2)nc2ccccc12,30*,-5,1.1,0.9,119,4
CCn1c2ccccc2c2cc(C=Nc3ccc(OC(F)(F)F)cc3)ccc21,.,.,.,.,.,-23
CCOc1ccc2c(c1)C(c1ccccc1C(F)(F)F)CC(=O)N2 (stereo unspecified),.,.,.,.,.,-20
CC[C@@H](C)[C@H](NC(=O)OC(C)(C)C)c1nnc(S(=O)(=O)Cc2cc(C)ccc2C)o1,-4,-3,0.9,1,-13*,9
COc1ccc(-n2nnc3c(SCC(=O)c4ccccc4)ncnc32)cc1,7,1,0.9,0.9,77,1
SMILES,Ec RNAP inh,Hsp90 block,MT1-MMP txn act,TNAP act DEA,HER2 expr 66K,HePTP inhibitor
CS(=O)(=O)c1nc(-c2cccs2)cc(C(F)(F)F)n1,1,.,.,0.9,-24*,2
O=C1C2CCCCC2C(=O)N1c1ccc2[nH]c(=S)sc2c1 (stereo unspecified),.,.,.,.,.,6
COc1cccc(C(=O)NCC(=O)n2nc(C)cc2C)c1,-6,121*,1.1,0.9,111,9
COC(=O)c1c(-c2ccc(Cl)cc2)csc1N,.,.,.,.,.,4
CCn1cc(C(=O)NCc2ccccn2)c(=O)c2cc(S(=O)(=O)N3CCCCC3)ccc21,-2,65*,0.9,1,125,4
c1ccc2sc(SCSc3nc4ccccc4s3)nc2c1,.,.,.,.,.,4
CCOc1ccc(NC(=O)c2cc(OCC)c(OCC)c(OCC)c2)c([N+](=O)[O-])c1,.,.,.,.,.,54*
